“And” between values parts separate entries of the source, which are not always exact repeats. Equal values may be shown once. Records with an inconclusive call do not appear. Unmarked numbers belong to inactive results. The source made the active and inactive calls. The call rests on the fitted dose curve; in most records, active means well fitted curve in the direction sought with a large enough effect; inconclusive means small, poorly fitted or top-dose-only effect, or another doubt; inactive means no such curve, though single readings can be large; an effect the other way counts as inactive or inconclusive.

One test relates to TAB113. Put plainly: qHTS profiling for inhibitors of Plasmodium falciparum proliferation (AID 504749). Further: nearly all actives have a fitted effect of over 60% in size. Particulars: P. falciparum in erythrocytes, SYBR Green DNA, 72 h; series mostly up to 28.7 µM. An outline of the steps:
(§1)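 Parasite proliferation within erythrocytes, 72 h exposure. Endpoint: SYBR Green I fluorescence after overnight lysis at room temperature. Controls: 0.29 uM artemisinin, DMSO.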

The next test relates to TAB165. The test is described as above. Particulars: P. falciparum in erythrocytes, SYBR Green DNA, 72 h; series mostly up to 28.7 µM. The essentials:
as §1

For another test, the system named is W2. The test is described as above. Particulars: P. falciparum in erythrocytes, SYBR Green DNA, 72 h; series mostly up to 28.7 µM. The essentials:
as §1

The test system of the next test is CRL-7250. Put plainly: Cytotoxic Profiling of Annotated Libraries Using Quantitative High-Throughput Screening (AID 1296008). Further: nearly all actives have a fitted effect of over 60% in size. On max response: on the % scale 0 is the no-effect control and ±100 the full control effect. Particulars: Five cell lines viability, CellTiter-Glo ATP luminescence, 48-72 h; max response: stronger effect = lower value. An outline of the steps: (§2)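 Compounds were pin-transferred onto cells and incubated 48 or 72 hr at 37 degree Celsius, 95% humidity. CellTiter-Glo was added, plates sat 10 min at room temperature, then ATP-coupled luminescence was imaged as the viability read-out.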
A general note: In ATP-based viability assays light output follows the ATP content of the culture.

The subject of test [1] is HaCat. The description is as above. The following applies: Five cell lines viability, CellTiter-Glo ATP luminescence, 48-72 h; max response: stronger effect = lower value. The essentials: as §2
The subject of the next test is KB-3-1. The description is as above. The following applies: Five cell lines viability, CellTiter-Glo ATP luminescence, 48-72 h; max response: stronger effect = lower value. An outline of the steps:
as §2

The test system of a further test is MCC-13. Briefly: qHTS assay to identify novel small-molecules to repurpose for Merkel cell carcinoma treatment (AID 1296009). Further: nearly all actives have a fitted effect of over 60% in size. The following applies: MCC and control cell lines, CellTiter-Glo viability, 72 h; series mostly up to 46 µM. The essentials:
(§3)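 qHTS format: cells treated with library compounds in DMSO across 8 (NPC) or 11 (MIPE) concentrations. Readout after 72 hr at 37 degree celsius was CellTiter-Glo luminescence.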
On the technique in general: qHTS replaces the single test concentration by a dilution series.

For another test, the system named is MKL-2. Described as above. The following applies: MCC and control cell lines, CellTiter-Glo viability, 72 h; series mostly up to 46 µM. An outline of the steps:
as §3

For a further test, the system named is C33A. Put plainly: Primary qHTS to identify gynecologic anti-cancer compounds using libraries of approved drugs and bioactive compounds (AID 1345084). Further: nearly all actives have a fitted effect of over 55% in size. The following applies: Gynecologic cancer cell panel viability, ATPlite luminescence, 48 h; series mostly up to 57.5 µM. An outline of the steps:
(§4)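 In this quantitative HTS, cell killing is estimated from loss of ATP-dependent luciferase light. Cells see five compound concentrations over a 48 h exposure.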

For a further test, the system named is CASKI. The test is described as above. The following applies: Gynecologic cancer cell panel viability, ATPlite luminescence, 48 h; series mostly up to 57.5 µM. The essentials: as §4
In a further test the test system is NIH3T3. Put plainly: Cytotoxic Profiling of Annotated Libraries Using Quantitative High-Throughput Screening (AID 1296008). Further: nearly all actives have a fitted effect of over 60% in size. On max response: on the % scale 0 is the no-effect control and ±100 the full control effect. The following applies: Five cell lines viability, CellTiter-Glo ATP luminescence, 48-72 h; max response: stronger effect = lower value. The essentials: as §2
Test [2] deals with HACAT. Put plainly: qHTS assay to identify novel small-molecules to repurpose for Merkel cell carcinoma treatment (AID 1296009). Further: nearly all actives have a fitted effect of over 60% in size. The following applies: MCC and control cell lines, CellTiter-Glo viability, 72 h; at 44.8 µM (top of the series) unless noted. The essentials:
as §3

Another test deals with MCC-26. The test is described as above. The following applies: MCC and control cell lines, CellTiter-Glo viability, 72 h; series mostly up to 46 µM. An outline of the steps: as §3
In the next test the test system is CAOV3. Briefly: Primary qHTS to identify gynecologic anti-cancer compounds using libraries of approved drugs and bioactive compounds (AID 1345084). Further: nearly all actives have a fitted effect of over 55% in size. The following applies: Gynecologic cancer cell panel viability, ATPlite luminescence, 48 h; series mostly up to 57.5 µM. An outline of the steps: as §4
A further test concerns MKL-1. Briefly: qHTS assay to identify novel small-molecules to repurpose for Merkel cell carcinoma treatment (AID 1296009). Further: nearly all actives have a fitted effect of over 60% in size. Particulars: MCC and control cell lines, CellTiter-Glo viability, 72 h; series mostly up to 46 µM. The essentials: as §3
The next test deals with HEK293. Put plainly: Cytotoxic Profiling of Annotated Libraries Using Quantitative High-Throughput Screening (AID 1296008). Further: nearly all actives have a fitted effect of over 60% in size. On max response: on the % scale 0 is the no-effect control and ±100 the full control effect. The following applies: Five cell lines viability, CellTiter-Glo ATP luminescence, 48-72 h; max response: stronger effect = lower value. The essentials:
as §2

A further test has as its system UISO. Briefly: qHTS assay to identify novel small-molecules to repurpose for Merkel cell carcinoma treatment (AID 1296009). Further: nearly all actives have a fitted effect of over 60% in size. The following applies: MCC and control cell lines, CellTiter-Glo viability, 72 h; series mostly up to 46 µM. The essentials:
as §3

A further test concerns WaGa. The test is described as above. The following applies: MCC and control cell lines, CellTiter-Glo viability, 72 h; series mostly up to 46 µM. An outline of the steps:
as §3
Potency means the concentration at half of the fitted maximal effect.

Take `COC1=CC(=O)C[C@@H](C)[C@]12Oc1c(Cl)c(OC)cc(OC)c1C2=O`: the Potency entry in the test with TAB113, with TAB165, in the test on W2, in the test with MCC-13, in the test with MKL-2 and with C33A was “inactive” in each case. Moreover, in the test on CASKI, the Potency result was “inactive”. The outcome in the test on CRL-7250 was inactive. Further, in the test on HaCat [1], the Potency was 23.7 µM (active). Moreover, the max response in the test on KB-3-1 was -57.5%.

Consider `COc1ccc(CN2CCN(C(c3ccc(F)cc3)c3ccc(F)cc3)CC2)c(OC)c1OC`, for which the Potency is 8.91 µM (active) in the test with TAB113, 7.08 µM (active) in the test with TAB165 and 3.38 µM (active) in the test with W2. Also, the molecule was classed as inactive with CRL-7250, with HaCat [1] and in the test on HACAT [2]. Further, the max response is -19.9% with HaCat [1]; 6.7% with KB-3-1; 1.96% and 2.43% with NIH3T3. For the same molecule, the Potency entry with MCC-13, with MCC-26, with C33A, in the test on CAOV3 and in the test with CASKI was “inactive” each time.

In the case of `c1ccc(OCc2ccc(CCCN3CCOCC3)cc2)cc1`, the Potency result with TAB113, in the test on TAB165, with MCC-13, in the test with MCC-26, in the test on MKL-1 and in the test with C33A was “inactive” each time. Moreover, in the test with CASKI, the Potency entry was “inactive”. Also, the max response was -18% in the test on CRL-7250, 1.82% in the test with HaCat [1] and 2.12% in the test on KB-3-1.

`CN(C)C(=S)SC(=S)N(C)C`: the Potency in the test on TAB113 was 11.2 µM (active); in the test on TAB165 it was 11.2 µM (active); in the test on W2, 9.53 µM (active); with CRL-7250 it was 8.41 µM (active); in the test with HEK293, 5.96 µM (active); in the test on NIH3T3, 2.66 µM (active). In addition, the Potency was 2.99 µM (active) in the test on MCC-13, 3.35 µM (active) with MKL-2, 1.19 µM (active) in the test with UISO and 15.8 µM (active) with C33A. For the same molecule, the max response with KB-3-1 was 31.5%. Moreover, the Potency entry in the test on CASKI was “inactive”.

`CCCCCCCCCCCCCCCC[N+](C)(C)CC`: the Potency was 5.01 µM (active) in the test on TAB113; 4.47 µM (active) with TAB165; 3.79 µM (active) with W2; 6.68 µM (active) in the test with CRL-7250; 2.99 µM (active) in the test on HEK293; 5.96 µM (active) in the test with HaCat [1]. The Potency with MKL-1 was 0.119 µM (active); in the test on MKL-2 it was 0.0473 µM (active); with UISO it was 0.668 µM (active); in the test on WaGa, 0.119 µM (active); in the test on CASKI, 8.91 µM (active).

Consider `Cc1ccccc1C(=O)Nc1ccc(C(=O)N2CCCC(N(C)C)c3ccccc32)cc1` (stereo not given), for which the Potency in the test on CRL-7250 was 23.7 µM (active); with HEK293, 3.35 µM (active) and 5.8 µM (active); with KB-3-1 it was 7.31 µM (active); in the test on NIH3T3, 9.44 µM (active). The Potency entry in the test on MCC-13, in the test with MCC-26, with MKL-1, in the test on MKL-2, with UISO and in the test on WaGa was “inactive” throughout. Besides, the Potency entry in the test on C33A is “inactive”.

For the molecule `OC(CCN1CCCCC1)(c1ccccc1)c1ccccc1`, the values for the Potency with TAB113, with TAB165 and in the test on W2 were 8.91 µM (active), 14.1 µM (active) and 4.26 µM (active), respectively. For the same molecule, the call with CRL-7250, in the test on HaCat [1] and in the test with HACAT [2] was inactive. For the same molecule, the max response in the test with KB-3-1 is 16.8%; in the test with NIH3T3, 2.78%. Further, the Potency entry in the test with MCC-13, in the test with MKL-1, in the test on MKL-2, in the test with UISO, with WaGa and with C33A was “inactive” in each case. The Potency entry in the test with CASKI was “inactive”.

Regarding `C=C1C(=C/C=C2\CCC[C@]3(C)[C@@H]([C@H](C)/C=C/[C@@H](O)C4CC4)CC[C@@H]23)C[C@@H](O)C[C@@H]1O`, the molecule was classed as inactive in the test on CRL-7250, in the test on HaCat [1] and in the test on HACAT [2]. In addition, the max response is 29.7% in the test with KB-3-1 and -35.8% in the test on NIH3T3. The Potency result in the test with MCC-13, with MCC-26, in the test on C33A and in the test with CASKI was “inactive” each time.

In the case of `COc1cccc(CCc2ccccc2OCC(CN(C)C)OC(=O)CCC(=O)O)c1` (stereo not given), the Potency was 5.62 µM (active) in the test on TAB113, 4.47 µM (active) in the test with TAB165 and 0.757 µM (active) in the test on W2. The max response in the test on CRL-7250 is 3.68%; in the test on KB-3-1, -2.49%; with NIH3T3 it was -1.97%. The Potency entry in the test on MCC-13, with MCC-26, in the test on MKL-1, in the test with UISO, in the test on C33A and in the test with CAOV3 was “inactive” each time. In addition, in the test on CASKI, the Potency entry was “inactive”.

Source of the values: PubChem BioAssay (NCATS).
